Screening results: PubChem BioAssay, several laboratories
tim23-1 inh: tim23-1 yeast growth inhibition; S. cerevisiae tim23-1 growth, BacTiter-Glo luminescence, 24 h; inhibition, % at 20 µM; hit rate 1.3% among 330,000;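 active = growth inhibition of the mutant yeast at or above 50%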;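 also: temperature-sensitive mutant grown at 25 °C; plate controls were DMSO-treated mutant yeast for no effect and medium wells lacking yeast for full effect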
NALP3 yeast inh: inhibitors of NALP3 inflammasome in yeast; AID 2825; hit rate 0.39% among 330,000; Yeast reconstituted NLRP3/ASC/caspase-1, beta-gal luminescence, 24 h; inhibition, % at 10 µM;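 active = inhibition of 50% or more; inactive = inhibition below 50%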;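 also: plate controls were induced DMSO wells for no effect and uninduced yeast grown without galactose for full effect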
NALP1 yeast inh: inhibitors of NALP1 inflammasome in yeast | inhibition, % at 10 µM | S. cerevisiae NALP1/ASC/caspase-1 growth, X-gal OD620, 72 h | hit rate 0.61% among 280,000; in the data active = inhibition mostly above about 24%, no sharp cut-off; inactive = mostly below about 32%
TIM10 inh: TIM10 yeast growth inhibition | S. cerevisiae TIM10 strain growth, BacTiter-Glo luminescence, 24 h | inhibition, % at 10 µM | hit rate 1.4% among 330,000;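 active = inhibition of 40% or more at the single tested concentration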;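 also: wild-type TIM10 isogenic control strain grown at permissive 25 °C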
tim10-1 inh: inhibits growth of tim10-1 mutant yeast; S. cerevisiae tim10-1 ts strain growth, BacTiter-Glo, 24 h; inhibition, % at 20 µM; hit rate 2.2% among 330,000; AID 463190;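 active = inhibition of at least 40%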;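 also: mutant grown at 25 °C; 0% = DMSO wells with yeast and 100% = wells holding no yeast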
V-ATPase pHluor: yeast V-ATPase proton transport regulation by pHLuorin | S. cerevisiae, pHLuorin cytosolic pH fluorescence | hit rate 0.37% among 350,000 | AID 504577 | response, % at 10 µM; in the data active = response mostly above about 7.3%, no sharp cut-off; inactive = mostly below about 5.4%; also: actives read high
tim23-1 confirm: confirmation of tim23-1 mutant yeast growth inhibitors; shares compounds with tim23-1 inh; S. cerevisiae tim23-1 growth, BacTiter-Glo luminescence, 24 h; inhibition, % at 20 µM; hit rate 83% among 4,400; AID 463218;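 active = inhibition above about 39% in either of two replicate wells at 20 µM, limit read from the data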;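 also: temperature-sensitive tim23-1 mutant grown at 25 °C; 0% = DMSO wells with yeast and 100% = medium wells without yeast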
Numbers without * were called inactive; . = not tested or not shown. Shown are actives, neighbours in structure and some others; about 4.2% of the full set was active somewhere.

SMILES	tim23-1 inh	NALP3 yeast inh	NALP1 yeast inh	TIM10 inh	tim10-1 inh	V-ATPase pHluor	tim23-1 confirm
Cc1nc2c(-c3ccccc3)c(C)nn2c(C)c1CCC(=O)O	0	25	15	4	-13	-2	.
CC(Oc1cccc2cccnc12)C(=O)N/N=C/c1ccccc1 (stereo not drawn)	27	22	-10	4	-4	1	.
CCOC(=O)c1nnsc1NC(=O)Nc1ccc(OC)cc1	84*	21	14	8	-14	-1	2
Cc1n[nH]c(C)c1N=Nc1ccc(Br)cc1	62*	2	1	28	-36	0	25
O=C(NC(c1ccccc1)c1cc(Cl)c2cccnc2c1O)c1cccnc1 (stereo not drawn)	70*	21	-1	-17	36	.	80*
C=CCn1c(-c2cc(-c3ccc(C)cc3)nc3ccccc23)n[nH]c1=S	60*	19	-3	40	33	-3	53*
COc1ccc(OCC(=O)NC(=S)N2CCCc3ccccc32)cc1	9	20	45	-3	-4	-3	.
COc1cc(-c2nc(-c3ccccc3)c(-c3ccc(F)cc3)[nH]2)cc2c1OCO2	-6	-14	0	14	4	-1	.
COc1ccc2c(c1)[C@H]1[C@H](CO2)[C@H](c2ccccc2)[C@]2(C)C(=O)Nc3ccc(C)cc3C(=O)N12	51*	8	.	12	21	-5	43*
CC(=O)Oc1ccc(/C=C2/CCc3ccccc3C2=O)cc1	60*	39	12	31	-11	3	51*
O=C(Nc1cccc(Cl)c1)ON=C1c2ccccc2-c2ccccc21	62*	4	21	8	17	2	46*
Cc1ccc(-c2nc(Nc3ccc(O)cc3)c3ccccc3n2)cc1	74*	43	30	27	14	2	44*
COc1ccc(CN(C)C(=O)CCN=C2NS(=O)(=O)c3ccccc32)c(OC)c1	-3	19	.	2	6	1	.
COc1ccccc1N(CC(O)Cn1ccnc1C)S(=O)(=O)c1ccccc1 (stereo not drawn)	14	-6	3	0	6	-1	.
Cc1cccn2c(=O)c(/C=C(\C#N)S(=O)(=O)c3ccccc3)c(Oc3ccc(Cl)cc3)nc12	50*	24	22	20	0	-2	36
N#Cc1nc(Nc2cc(F)cc(F)c2)c2ncn(CC(F)F)c2n1	52*	37	.	21	20	0	36
O=C(COc1ccc(Cl)cc1Cl)N(c1ccccn1)C1CCCCC1	40	-10	21	22	16	5	.
Cc1ccc2ncccc2c1	6	12	.	-3	13	-5	.
O=C(c1ccc(Cn2c(=O)[nH]c3ccccc3c2=O)cc1)N1CCN(c2ccccn2)CC1	-2	14	34	2	-4	-3	.
O=C(Nc1cccc(C(=O)N2CCN(c3ccccc3)CC2)c1)c1ccco1	27	23	15	11	26	-2	.
CCOC(=O)[C@@H]1[C@H]2COc3ccc(Br)cc3[C@@H]2N2C(=O)N(c3cccc(F)c3)C(=O)[C@]12C	34	1	.	23	32	-5	.
Cc1cccc(-c2n[nH]c(=S)n2/N=C/c2cccs2)c1	51*	35	-20	33	10	0	43*
Cc1cc(C)c(NC(=O)CS(=O)CC(=O)N2CCN(c3cccc(C)c3C)CC2)c(C)c1 (stereo not drawn)	90*	9	22	-8	4	-4	7
COc1cccc(/C=C/C(=O)c2ccc3c(c2)OCO3)c1OC	53*	35	.	33	26	5	54*
COc1ccc(Br)c(C=O)c1OS(=O)(=O)c1ccc(C)cc1	.	.	.	.	.	-3	.
SMILES	tim23-1 inh	NALP3 yeast inh	NALP1 yeast inh	TIM10 inh	tim10-1 inh	V-ATPase pHluor	tim23-1 confirm
CCC(=O)Nc1ccc(NC(=O)C23CC4CC(CC(C4)C2)C3)cn1	28	11	16	25	33	5	.
Cc1ccc(C)c(S(=O)(=O)N2CCN(C(=O)c3ccnn3C)CC2)c1	6	3	2	-2	10	0	.
O=C(Nc1cccnc1)OCc1ccccc1	22	29	-6	-3	-5	3	.
O=C(O/N=C/c1ccc(Br)cc1)c1ccc(F)cc1	-3	3	.	-32	7	3	.
CC(C)(C)n1nc(Cc2cccc3ccccc23)c2c(N)ncnc21	62*	44	.	22	28	19	62*
CCOc1cc(NCc2ccccc2)c2ncn(C(C)C)c2c1	63*	20	.	22	-8	0	40*
NCCCCc1ccc2ccc3cccc4ccc1c2c34	50*	31	.	7	32	0	9
Nc1nc(Nc2ccccc2)sc1C(=O)c1ccccc1	54*	29	.	28	31	0	43*
CC(C)n1nnnc1SCC(=O)Nc1cccc(F)c1	13	11	28	-17	4	0	.
O=C(Nc1cccc(N=Cc2cc(Cl)cc(Br)c2O)c1)c1ccco1	78*	4	12	12	20	-8	90*
Cc1cc(/C=N/NC(N)=S)c(C)n1-c1ccc(Cl)c(Cl)c1	-23	47	14	-5	9	-1	.
O=c1cc(CSc2ccc(S(=O)(=O)N3CCCCC3)cn2)nc2sccn12	66*	6	-5	15	27	-1	38
NS(=O)(=O)c1ccc(CCNC(=S)NC(=O)c2ccccc2Br)cc1	-5	-6	.	-15	-3	-2	.
CCCC(=O)NC(c1cccs1)c1cc(Cl)c2cccnc2c1O (stereo not drawn)	56*	20	13	-15	15	-1	69*
CCOc1ccc(C2/C(=C(\O)c3cccc(OC)c3)C(=O)C(=O)N2c2ccccn2)cc1OC (stereo not drawn)	4	1	-1	-4	-1	0	.
N#C/C(=N\Nc1ccc(F)cc1)C(=O)C1CC1	17	4	.	-4	22	1	.
COc1ccc(NC(=O)c2cc(-c3ccccn3)nc3ccccc23)cc1S(=O)(=O)N(C)C	19	16	.	12	6	-4	.
CCCCC(CC)CO (stereo not drawn)	11	12	.	5	3	3	.
COCCN(C(=O)c1ccc(N2CCCC2=O)cc1)c1c(N)n(CC(C)C)c(=O)[nH]c1=O	4	16	.	-2	4	-6	.
COc1ccc(-c2coc3cc(OC(C)=O)c(OC)cc3c2=O)cc1	53*	16	.	19	4	-3	28
Cc1nc2ccc(NS(=O)(=O)c3ccc(Br)cc3)cc2s1	51*	21	.	17	10	1	34
Clc1ccccc1CSc1nnc(-c2ccccn2)n1Cc1ccco1	52*	-69	4	9	31	-1	54*
